Among the test systems are EKVX NSCLC; SN12C renal; UO-31 renal; TK-10 renal; ACHN renal; A498 renal; MOLT-4 leukemia; CCRF-CEM leukemia; CAKI-1 renal.
Experiment in all cases: NCI-60 one-dose screen, 48 h (100 = growth as untreated, 0 = no growth, -100 = all killed)
What all share (settings): 10 µM

Compounds without any hit were thinned out: in the full panel of roughly 83,000, 20% have a hit.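 Testing used 96-well plates and a 48-hour single-concentration exposure. Example: -40 means 40% of the starting cells died.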 A number with no mark means an inactive call. Active and inactive are the calls of the source. How the source made its calls: active means growth percent below 10; inactive means the rest.

With `O=c1[nH]c(=O)n(C2C[C@H](O)[C@@H](CO)O2)cc1C(F)(F)F` (stereo partly specified), the growth in the experiment on EKVX NSCLC is 109%; in the experiment on SN12C renal it was 110%; in the experiment on UO-31 renal it was 89.7%; in the experiment on TK-10 renal, 104%; in the experiment on ACHN renal, 106%; with A498 renal, 118%. For the same compound, in the experiment with MOLT-4 leukemia, the growth was 70.2%.

For `CN1C(C(=O)Nc2ccccn2)=C(O)c2sc(Cl)cc2S1(=O)=O`, the growth was 102% in the experiment with EKVX NSCLC; 103% in the experiment on SN12C renal; 78.8% with UO-31 renal; 104% in the experiment with TK-10 renal; 100% in the experiment with ACHN renal; 90.1% with A498 renal. In addition, the growth in the experiment with CCRF-CEM leukemia is 87.4%; in the experiment with MOLT-4 leukemia it was 110%.

Consider `Cc1cc(C(C#N)c2ccc(Cl)cc2)c(Cl)cc1NC(=O)c1cc(I)cc(I)c1O` (stereo unspecified), for which the growth was 41.2% in the experiment on EKVX NSCLC; 31% in the experiment with SN12C renal; 79.8% with UO-31 renal; 65.3% in the experiment with TK-10 renal; 79.8% in the experiment with ACHN renal; -37% (active) in the experiment on A498 renal. Moreover, in the experiment with MOLT-4 leukemia, the growth is 15.3%.

On to `C=C(NC(=O)C(=C)NC(=O)c1csc(C2=NC3c4csc(n4)C4NC(=O)c5csc(n5)C(C(C)(O)C(C)O)NC(=O)C5CSC(=N5)C(=CC)NC(=O)C(C(C)O)NC(=O)c5csc(n5)C3(CC2)NC(=O)C(C)NC(=O)C(=C)NC(=O)C(C)NC(=O)C(C(C)CC)NC2C=Cc3c(C(C)O)cc(nc3C2O)C(=O)OC4C)n1)C(N)=O` (stereo unspecified), for which the growth with EKVX NSCLC is 72.2%; with SN12C renal it was 25.6%; in the experiment on UO-31 renal, 64.7%; in the experiment on TK-10 renal it was 27.7%; with ACHN renal, 23.6%; in the experiment with CAKI-1 renal, 71.4%. Also, the growth in the experiment on MOLT-4 leukemia is -36.9% (active).

Turning to `C[C@@H](O)[C@H]1C(=O)N2C(C(=O)O)=C(SCCN=CN)C[C@H]12`, the growth was 7.62% (active) in the experiment with EKVX NSCLC; 2.27% (active) in the experiment on SN12C renal; -50.4% (active) in the experiment on UO-31 renal; -0.459% (active) in the experiment with TK-10 renal; -30.6% (active) in the experiment on ACHN renal; -28.2% (active) with CAKI-1 renal. The growth in the experiment on A498 renal was -36.4% (active); in the experiment on CCRF-CEM leukemia, 4.2% (active); in the experiment on MOLT-4 leukemia, -13.9% (active).

For the compound `N=C1S/C(=C/c2ccc(-c3ccc4c(c3)C(=O)NC4=O)o2)C(=O)N1c1ccc(Br)cc1`, the growth with SN12C renal is 56.3%; in the experiment with UO-31 renal, -13.3% (active); in the experiment on TK-10 renal, 42.6%; in the experiment on ACHN renal, 52%; in the experiment on CAKI-1 renal, 33.7%; with A498 renal, 39.5%. In addition, the growth with MOLT-4 leukemia was 52.2%.

For the compound `COc1ccc(C2CC(c3cccs3)=NN2c2ccc(S(N)(=O)=O)cc2)cc1` (stereo unspecified), the growth in the experiment on SN12C renal was 91.3%; in the experiment with TK-10 renal, 108%; in the experiment on ACHN renal, 90.2%; in the experiment with CAKI-1 renal it was 88.9%; in the experiment on A498 renal, 78.5%; with CCRF-CEM leukemia it was 76.3%. The growth in the experiment on MOLT-4 leukemia was 71.3%.

On to `COc1cc(-c2ccc[nH]2)[nH]c1/C=C1\N=C(C)C(C(=O)NC(C)C)=C1C`, for which the growth with EKVX NSCLC was 35.4%; in the experiment with SN12C renal, 38.3%; in the experiment with TK-10 renal it was 17.7%; in the experiment with ACHN renal, 12.6%; in the experiment on CAKI-1 renal, 20%; in the experiment on A498 renal, 67.7%. In addition, in the experiment on MOLT-4 leukemia, the growth was -14.2% (active).

As to `CCc1cc(Cl)c(OC)c(C(=O)NCC2CCCN2CC)c1O` (stereo unspecified), the growth is 82.4% in the experiment on EKVX NSCLC; 92.5% with SN12C renal; 104% in the experiment on TK-10 renal; 88.5% in the experiment with ACHN renal; 72.2% with CAKI-1 renal; 70.1% in the experiment on A498 renal. The growth with MOLT-4 leukemia is 88%.

Consider `CCc1c2c(nc3ccc(OC(=O)N4CCC(N5CCCCC5)CC4)cc13)-c1cc3c(c(=O)n1C2)COC(=O)[C@]3(O)CC`, for which the growth with EKVX NSCLC was 67.2%; in the experiment on SN12C renal, 16.2%; in the experiment on UO-31 renal, 11.6%; in the experiment on TK-10 renal, 81.6%; with ACHN renal, 1.66% (active); with CAKI-1 renal, -17.4% (active). For the same compound, the results for the growth in the experiment with A498 renal, in the experiment on CCRF-CEM leukemia and in the experiment with MOLT-4 leukemia were 9.23% (active), 5.44% (active) and -20.6% (active), respectively.

In the case of `Clc1ccc2c(c1)C(N1CCNCC1)=Nc1ccccc1O2`, the growth is 64.6% in the experiment on EKVX NSCLC; 57.8% in the experiment on SN12C renal; 28.3% in the experiment on UO-31 renal; 64.9% in the experiment on TK-10 renal; 46% in the experiment on ACHN renal; 36.5% in the experiment with CAKI-1 renal. Also, the values for the growth in the experiment with A498 renal, in the experiment with CCRF-CEM leukemia and with MOLT-4 leukemia were 25.2%, 58.5% and 20%, respectively.

Take `O=C(CCCCCCC(=O)Nc1ccccc1)NO`: the growth with EKVX NSCLC was 28.8%; with SN12C renal it was 11.7%; in the experiment on UO-31 renal it was -2.53% (active); in the experiment on TK-10 renal, 6.84% (active); with ACHN renal, 4.68% (active); in the experiment with CAKI-1 renal, -28.3% (active). Further, the growth was -44.9% (active) in the experiment on A498 renal and -5.35% (active) in the experiment on MOLT-4 leukemia.

For `O=C1/C(=C/c2cccc(F)c2)Cc2ccccc21`, the growth is 98.6% in the experiment on SN12C renal; 92.8% in the experiment on UO-31 renal; 94.2% in the experiment with TK-10 renal; 102% in the experiment on ACHN renal; 82.9% with CAKI-1 renal; 112% in the experiment with MOLT-4 leukemia.

Take `C[C@H]1[C@H](OC(=O)CCC(=O)O)O[C@@H]2O[C@]3(C)CC[C@H]4[C@H](C)CC[C@@H]1[C@@]24OO3`: the growth in the experiment on EKVX NSCLC is 29.2%; in the experiment with SN12C renal, 33.3%; in the experiment on TK-10 renal, 46.8%; in the experiment on ACHN renal, 27%; with CAKI-1 renal, 16.7%; in the experiment on A498 renal, 80.6%. Moreover, the growth in the experiment on MOLT-4 leukemia is 14.8%.

In the case of `O[C@@H]1CO[C@H]2[C@@H]1OC[C@@H]2O`, the growth with EKVX NSCLC was 87.6%; in the experiment with SN12C renal, 103%; in the experiment with UO-31 renal it was 106%; with TK-10 renal, 117%; in the experiment on ACHN renal it was 98.9%; in the experiment on CAKI-1 renal, 79.2%. Also, the growth is 101% with CCRF-CEM leukemia and 116% in the experiment on MOLT-4 leukemia.

With `COc1ccc(CCN2CCC(Nc3nc4ccccc4n3Cc3ccc(F)cc3)CC2)cc1`, the growth in the experiment on EKVX NSCLC is 45.1%; with SN12C renal, 34.1%; in the experiment with UO-31 renal, -19.8% (active); in the experiment with TK-10 renal it was -6.61% (active); with ACHN renal, 12.5%; in the experiment with CAKI-1 renal, -1.28% (active). The growth in the experiment on A498 renal was -9.07% (active); in the experiment on MOLT-4 leukemia, -40.7% (active).

Source of the values: PubChem BioAssay (NCI).
